Results filed as inconclusive are left out. Active and inactive are the calls of the source. How the source made its calls, unless noted: active means hit-call score of the fitted dose curve at least 0.9, where 1 is the maximum; inactive means score below 0.9.
Tests used:
[1] = APR_HepG2_CellCycleArrest_1hr: Apredica 1-hour HepG2 Assay for Cell Cycle Arrest (AID 2282666); conditions: high-content imaging, actives raise or lower the signal
Summary of the method: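 HepG2 cells exposed for 1 h to 0.39–200 uM compound (0.5% DMSO). Fixed, Hoechst-stained nuclei imaged by ArrayScan; DNA content quantified by Cell Cycle analysis; bidirectional fit against DMSO.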

[2] = ACEA_ER_80hr: ACEA Biosciences xCELLigence Real-Time Cell Analysis on Estrogen Receptor Agonism for Proliferation (AID 2282667; active means hit-call score of the fitted dose curve at least 0.9, where 1 is the maximum); conditions: T47D proliferation, impedance (xCELLigence), 80 h
Summary of the method: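 Real-time impedance growth kinetics of human T-47D breast cells read 80 h after dosing, gain-of-signal fitted relative to DMSO. Compounds: 1:4 serial series, top final concentration 100 uM, n = 2.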

[3] = APR_HepG2_MicrotubuleCSK_1hr: Apredica 1-hour HepG2 Assay for Microtubule CSK Stabilty (AID 2282669); conditions: HepG2 microtubule cytoskeleton imaging, actives raise or lower the signal
Summary of the method: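 HepG2 cells exposed 1 h to 0.39–200 uM compound (0.5% DMSO, duplicates), then formaldehyde-fixed, permeabilized and immunostained for alpha-tubulin with Hoechst nuclei. Imaged by ArrayScan high-content analysis; bidirectional fit versus DMSO.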

[4] = APR_HepG2_NuclearSize_1hr: Apredica 1-hour HepG2 Assay for Nuclear Size (AID 2282670); conditions: high-content imaging, actives raise or lower the signal
Summary of the method: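 HepG2 cells dosed 1 hr with 0.39–200 uM compound (0.5% DMSO), formaldehyde-fixed, Hoechst 33342-stained and imaged at 20x; nuclear diameter from nuclear stain, fitted bidirectionally against DMSO.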

[5] = APR_HepG2_p53Act_1hr: Apredica 1-hour HepG2 Assay for p53 Activation (AID 2282671); conditions: high-content imaging, actives raise or lower the signal
Summary of the method: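 HepG2 cells treated 1 h with compound at 0.39–200 uM (10 concentrations, duplicate) in 0.5% DMSO. Formaldehyde-fixed, permeabilised cells immunostained for p53 with Hoechst 33342; high-content imaging, bidirectional fit versus DMSO.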

[6] = APR_HepG2_MitoticArrest_1hr: Apredica 1-hour HepG2 Assay for Mitotic Arrest (AID 2282672); conditions: high-content imaging, actives raise or lower the signal
Summary of the method: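 HepG2 cells exposed 1 hr to compounds at 0.39–200 uM (0.5% v/v DMSO final), then fixed in 3.7% formaldehyde and immunostained for phospho-histone H3 with Hoechst 33342. Mitotic arrest scored by automated fluorescence imaging, fitted bidirectionally versus DMSO.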

[7] = APR_HepG2_MitoMembPot_1hr: Apredica 1-hour HepG2 Assay for Mitochondrial Membrane Potential (AID 2282675); conditions: imaging, actives raise or lower the signal
Summary of the method: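 HepG2 cells dosed 1 hour with 0.39–200 uM compound in duplicate, 0.5% DMSO final. MitoTracker Red CMXRos (250 nM, 30 min) loaded before formaldehyde fixation; fluorescence quantified by high-content imaging, bidirectional fitting versus DMSO.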

[8] = APR_HepG2_CellCycleArrest_24hr: Apredica 24-hour HepG2 Assay for Cell Cycle Arrest (AID 2282905); conditions: imaging, actives raise or lower the signal;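 further: cell cycle arrest scored as ratio of 2N to 4N nuclear DNA content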
Summary of the method: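 Cell cycle arrest is scored from nuclear DNA content measured by high-content imaging of Hoechst 33342-stained HepG2 cells following 24-hour treatment at ten concentrations up to 200 uM, with DMSO as baseline.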

[9] = APR_HepG2_NuclearSize_24hr: Apredica 24-hour HepG2 Assay for Nuclear Size (AID 2282907); conditions: high-content imaging, actives raise or lower the signal
Summary of the method: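 Compounds in DMSO (final 0.5%) were added to human HepG2 hepatoma cells at ten concentrations up to 200 uM for 24 hr. Fixed nuclei were stained with Hoechst 33342, and nuclear diameter was quantified from automated images.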

[10] = APR_HepG2_CellLoss_24hr: Apredica 24-hour HepG2 Assay for Cell Loss (AID 2282908); conditions: high-content imaging;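 on AC50: fit in both directions so a hit may be cell loss or gain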
Summary of the method: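 Cell number is quantified by fluorescence imaging of Hoechst 33342-stained nuclei following dosing at 0.39–200 uM in 0.5% DMSO. Curves are fitted in both directions from the DMSO baseline.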

[11] = APR_HepG2_MicrotubuleCSK_24hr: Apredica 24-hour HepG2 Assay for Microtubule CSK Stabilty (AID 2282909); conditions: HepG2 microtubule cytoskeleton imaging, actives raise or lower the signal
Summary of the method: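 Steps: dose HepG2 for 24 h (0.39–200 uM, 0.5% DMSO); fix 30 min in 3.7% formaldehyde at room temperature; permeabilize; stain alpha-tubulin 60 min; image microtubule cytoskeleton at 20x. Signal change fitted in both directions relative to DMSO.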

[12] = APR_HepG2_MitoticArrest_24hr: Apredica 24-hour HepG2 Assay for Mitotic Arrest (AID 2282910); conditions: high-content imaging, actives raise or lower the signal
Summary of the method: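 HepG2 human liver cells were exposed to compounds at 0.39–200 uM (10 concentrations, duplicate) in 0.5% v/v DMSO for 24 hr, then fixed and immunostained for phospho-histone H3 with Hoechst 33342. Mitotic arrest came from HCS fluorescent imaging, fitted bidirectionally against DMSO.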

[13] = APR_HepG2_MitoMass_24hr: Apredica 24-hour HepG2 Assay for Mitochondrial Mass (AID 2282912); conditions: high-content imaging, actives raise or lower the signal
Summary of the method: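 The liver line HepG2 was dosed in duplicate across a 0.39–200 uM series, with final DMSO held at 0.5% v/v, and harvested at 24 hr. High-content imaging measured mitochondrial dye staining.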

[14] = APR_HepG2_p53Act_24hr: Apredica 24-hour HepG2 Assay for p53 Activation (AID 2282913); conditions: high-content imaging, actives raise or lower the signal;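 further: p53 protein immunofluorescence averaged per cell in HepG2 with Hoechst nuclei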
Summary of the method: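 Fluorescence imaging of formaldehyde-fixed HepG2 cells labelled for p53 and with Hoechst, 24 h after dosing (0.39–200 uM, duplicate wells, 0.5% v/v DMSO). Signal fitted in both directions relative to DMSO.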

[15] = APR_HepG2_CellCycleArrest_72hr: Apredica 72-hour HepG2 Assay for Cell Cycle Arrest (AID 2282914); conditions: high-content imaging, actives raise or lower the signal
Summary of the method: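 Read-out: nuclear DNA content from Hoechst 33342 high-content imaging (20x, six fields/well) after 3.7% formaldehyde fixation, fitted bidirectionally against DMSO. Treatment was 72 h in HepG2, ten concentrations 0.39–200 uM, duplicate, 0.5% DMSO.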

[16] = APR_HepG2_CellLoss_1hr: Apredica 1-hour HepG2 Assay for Cell Loss (AID 2282668); conditions: high-content imaging;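 further: curves fitted both ways against DMSO so gain or loss of cells counts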
Summary of the method: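 HepG2 cells were treated for 1 h with compound at 0.39–200 uM, in duplicate, in 0.5% DMSO. After formaldehyde fixation, Hoechst 33342-stained nuclei were imaged on an ArrayScan to count cells. Data were fitted bidirectionally versus DMSO.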

[17] = APR_HepG2_P-H2AX_1hr: Apredica 1-hour HepG2 Assay for H2AX Phosphorylation (AID 2282673); conditions: high-content imaging, actives raise or lower the signal
Summary of the method: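 HepG2 dosed 1 hr at 0.39-200 uM (0.5% DMSO final), duplicate. Fixed in 3.7% formaldehyde, Triton permeabilized, immunostained for phospho-histone H2A.x (1:200) with Hoechst 33342; ArrayScan 20x imaging, bidirectional fit vs DMSO.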

[18] = APR_HepG2_StressKinase_1hr: Apredica 1-hour HepG2 Assay for Stress Kinase (AID 2282906); conditions: HepG2 stress kinase (phospho-c-Jun) imaging, actives raise or lower the signal
Summary of the method: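 HepG2 cells dosed 0.39-200 uM (0.5% DMSO) for 1 h, then formaldehyde-fixed. Stress kinase read by phospho-c-Jun immunofluorescence using high-content imaging; bidirectional fit vs DMSO.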

[19] = APR_HepG2_MitoMass_1hr: Apredica 1-hour HepG2 Assay for Mitochondrial Mass (AID 2282674); conditions: high-content imaging, actives raise or lower the signal
Summary of the method: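 HepG2 cells dosed 1 hr with 0.39-200 uM compound (0.5% DMSO), duplicate wells. Mitochondria stained with 250 nM MitoTracker Red CMXRos for 30 min before formaldehyde fixation, imaged at 20x by ArrayScan; bidirectional fit versus DMSO.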

[20] = APR_HepG2_MitoMembPot_24hr: Apredica 24-hour HepG2 Assay for Mitochondrial Membrane Potential (AID 2282911); conditions: imaging, actives raise or lower the signal
Summary of the method: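 Mitochondrial membrane potential imaged via MitoTracker Red CMXRos (250 nM, 30 min pre-fixation) in fixed HepG2 cells with Hoechst nuclear identification. Ten concentrations 0.39–200 uM, 24 h treatment, 0.5% DMSO; CCCP as positive control.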

Measured: AC50

CCCCC(C#N)(Cn1cncn1)c1ccc(Cl)cc1 (configuration not stated)
not listed: [16] | [17] | [18] | [19] | [20]
inactive: all other assays above

COC(=O)NC(=S)Nc1ccccc1NC(=S)NC(=O)OC
active: [11] 28.6 µM | [15] 100 µM
not listed: [4] | [6] | [19] | [20]
inactive: all other assays above

CC(C)NC(=O)N1CC(=O)N(c2cc(Cl)cc(Cl)c2)C1=O
not listed: [1] | [17] | [18]
inactive: all other assays above

Cc1cnc(C2=NC(C)(C(C)C)C(=O)N2)c(C(=O)O)c1 (configuration not stated)
not listed: [4] | [6] | [18] | [19] | [20]
inactive: all other assays above

CCOc1nc(F)cc2nc(S(=O)(=O)Nc3c(Cl)cccc3Cl)nn12
not listed: [4] | [20]
inactive: all other assays above

CC(C)C1(C)N=C(c2ncccc2C(=O)O)NC1=O (configuration not stated)
not listed: [4] | [6] | [16] | [19] | [20]
inactive: all other assays above

CCN(CC)c1nc(C)cc(OP(=S)(OC)OC)n1
not listed: [6] | [16] | [17] | [18] | [19]
inactive: all other assays above

N#CN=C1SCCN1Cc1ccc(Cl)nc1
not listed: [4] | [16] | [19]
inactive: all other assays above

COc1cc(OC)nc(NC(=O)NS(=O)(=O)c2ncccc2OCC(F)(F)F)n1
not listed: [4] | [16] | [17] | [20]
inactive: all other assays above

CCCN(CC)CC1COC2(CCC(C(C)(C)C)CC2)O1 (configuration not stated)
active: [11] 100 µM
not listed: [17]
inactive: all other assays above

COP(=O)(OC)O/C(C)=C/C(=O)N(C)C
not listed: [4] | [16] | [17] | [19]
inactive: all other assays above

N#Cc1c[nH]cc1-c1cccc2c1OC(F)(F)O2
active: [8] 26.9 µM | [10] 22.4 µM | [15] 39.8 µM
not listed: [17] | [19] | [20]
inactive: all other assays above

CS(=O)(=O)c1ccc(C(=O)C2C(=O)CCCC2=O)c([N+](=O)[O-])c1
not listed: [6] | [16] | [19] | [20]
inactive: all other assays above

CCOc1cc(C(C)(C)C)ccc1C1COC(c2c(F)cccc2F)=N1 (configuration not stated)
active: [7] 100 µM | [20] 93.3 µM
not listed: [4] | [5] | [6] | [14] | [18] | [19]
inactive: all other assays above

Cn1c(-c2ccccc2)cc(-c2ccccc2)[n+]1C
active: [2] 2.11 µM
not listed: [6] | [20]
inactive: all other assays above

Cc1cc(C)nc(Nc2ccccc2)n1
active: [8] 43.7 µM | [20] 75.7 µM | [15] 61.8 µM
not listed: [17] | [18]
inactive: all other assays above
